# Test results reported in PubChem BioAssay (EPA / NIEHS).
# The source made the active and inactive calls. The calls were made as follows: active = hit-call score of the fitted dose curve at least 0.9, where 1 is the maximum; inactive = score below 0.9.
# Assay: CCTE_Padilla_ZF_Score.Spine: CCTE's 144 Hour Post-fertilization zebrafish Assay Score for Spine Malformation, Padilla Lab (AID 2284407)
# Procedure: CCTE_Padilla_ZF_Phenotype_Score is a whole embryo, multiplexed assay using zebrafish ova exposed for 144 hours post fertilization on a 96-well plate.CCTE_Padilla_ZF_Score.Spine is one of one assay component(s) measured or calculated from the CCTE_Padilla_ZF_Phenotype_Score assay. It is designed to make measurements of zebrafish development as detected with brightfield microscopy of developing zebrafish embryos.Data from the assay component CCTE_Padilla_ZF_Score.Spine was analyzed into 1 assay endpoints. This assay endpoint, CCTE_Padilla_ZF_Score.Spine, was analyzed in the positive analysis fitting direction relative to DMSO as the negative control and baseline of activity. Using a type of viability reporter, gain-of-signal activity can be used to understand changes in developmentals as they relate to the whole embryo. To generalize the intended target to other relatable targets, this assay endpoint is annotated to the zebrafish development intended target family, where the subfamily is body axis morphogenesis.
# Zebrafish husbandry: Wild type adult zebrafish (Danio rerio; undefined outbred stock obtained from Aquatic Research Organisms, Hampton, NH, 03842) were housed in an AAALAC-approved animal facility at 28C with a 14:10 h light: dark cycle (lights on at 08:30 h). Adult fish (2-3 females per male; density = 15-20 adults per tank) were kept in one of several 9-liter (L) flow-through colony tanks (Aquaneering Inc., San Diego, CA). All adults in a colony tank were placed in a 2 L (static) breeding tank (Aquatic Habitats, Apopka, FL) one hour prior to light onset. Typically, adults from two to three colony tanks were mated on the same day. Two hours after light onset the adults were returned to the colony tank. All embryos were gathered from each breeder tank, pooled, and placed in a 28C water bath for 2 h, followed by two washes with 0.06% bleach (v/v) in 10% Hanks' Balanced Salt Solution (13.7 mM NaCl 0.54 mM KCl, 25 uM Na2HPO4, 130 uM CaCl2 100 um MgSO4 and 420 um NaHCO3,), hereafter referred to as Hanks' solution, for 5 min in order to remove any residual bacteria or fungi. Immediately following washing, the embryos were examined, and healthy embryos were separated from dead or unfertilized eggs and moved into fresh Hanks'. Chemical exposures: Zebrafish embryos were exposed in 96-well plates. Between 6- and 8-hours post fertilization (hpf), healthy embryos (with chorions) were transferred, one embryo per well, into 96 well (0.5 mL) microtiter plates (Cell Culture-Treated, Flat-Bottom Microplate 96 well [Corning Costar, Kennebunk, ME; Cat 09-761-145]) filled with 200 uL of Hanks' solution. A random number generator was used to assign the order in which the rows of embryos were plated in 96 well plates each week. After plating, the embryos were dosed with 0.8 uL of the chemical dosing solution then immediately sealed with AlumaSeal II (Excel Scientific Inc, Victorville, CA) to prevent volatilization of the chemicals, and then placed in a leakproof secondary container. These containers were placed in an incubator maintained on a 14:10 h light: dark cycle at 26C for rearing. On 5 dpf, live larvae were gently moved out of the plate with test chemicals and into a new 96 well mesh plate (Millipore Corp., Bedford, MA) with just the Hanks' solution. Once within the mesh well plate, the animals were rinsed with 400 uL of fresh Hanks' three times, and then the plates were covered with a non-adhesive material (Microseal A, BioRad, Hercules, CA), plate lid added, and then plate sides wrapped in Parafilm (PM992, Bermis Company, Neenah, WI), and returned to the incubator. […]
row,SMILES,outcome
1,FC(F)(F)C(F)(F)C(F)(F)C(F)(F)C(F)(F)C(F)(F)I,inactive
2,FC(F)(F)COC(OCC(F)(F)F)OCC(F)(F)F,inactive
3,FC(F)C(F)(F)COCC1CO1 (stereo not given),inactive
4,C[Si](C)(C)C(F)(F)C(F)(F)C(F)(F)F,inactive
5,O=S(=O)(O)CCC(F)(F)C(F)(F)C(F)(F)C(F)(F)C(F)(F)C(F)(F)F,inactive
6,O=C(Cl)C(F)(F)C(F)(F)C(F)(F)C(=O)Cl,inactive
7,NCC(F)(F)C(F)(F)C(F)(F)C(F)(F)F,inactive
8,FC(F)=C(F)C(F)(F)C(F)(F)C(F)(F)C(F)(F)C(F)(F)C(F)(F)F,inactive
9,OC(O)(C(F)C(O)(O)C(F)(F)F)C(F)(F)F,inactive
10,OCCC(F)(F)C(F)(F)C(F)(F)C(F)(F)F,inactive
